Data as given in PubChem BioAssay.

Test: inhibition of PAO1 biofilm formation – strain PAO1, LB-PBS medium, absorbance 600 nm, primary screen (AID 1176)
Settings: P. aeruginosa PAO1 growth/biofilm, A600, 12 h; higher = more signal
Note: test concentration not given here.

z-score, inactive:
COC(=O)[C@@]1(Cc2ccccc2CN=[N+]=[N-])N=C(c2ccc(OCCCO)cc2)O[C@H]1c1ccccc1N=[N+]=[N-] 1.69
O=C/C=C/c1ccc(/C=C/c2ccccc2)cc1 0.668
CC(C)NC(=O)[C@@]1(Cc2ccccc2I)c2ccccc2C(=O)N(C2CCCCC2)[C@H]1c1ccc(CO)cc1 0.593
C=CCC(OC(C)=O)[C@@H]1[C@@H](N(Cc2cccc3ccccc23)C(=O)Cc2ccc(F)cc2)c2cc(OCCCO)ccc2N1C(=O)Cc1ccc2ccccc2c1 (stereo not given in full) 0.195
CCCC=C(CCC)[C@@H](NC(=O)c1ccc(C(F)(F)F)cc1)c1ccccc1 4.02

Test: growth modulation of vineyard yeast isolate – strain RM11-1a, OD600, basal, 24 h, primary screen (AID 1177);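 note: cultures grown under basal conditions with no added stressor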
Settings: S. cerevisiae RM11-1a growth, OD600, 24 h; higher = more signal, called active from +8 up or from −8 down

z-score, inactive:
COCCOC(=O)N1C(=O)[C@@]2(c3cc(C#CC4=CCCCC4)ccc31)[C@H](C(=O)NC[C@H](O)c1ccccc1)[C@H]1C(=O)O[C@H](c3ccccc3)[C@H](c3ccccc3)N1[C@@H]2c1ccc(OCCO)cc1 2.7
CCC#CCN(Cc1ccccc1Br)[C@H](/C=C/c1ccccc1)[C@@H](O)Cc1ccccc1 0.846
C=C(CCCC)/C(=C/C[C@@H](OC(=O)c1ccncc1)c1cccc(OCCO)c1)c1cc(C(=O)OC)ccc1OC 0.0731
NC(=O)NCC#Cc1ccc2c(c1)[C@]1(C(=O)N2)[C@H](c2ccccc2OCCO)N2[C@H](c3ccccc3)[C@H](c3ccccc3)OC(=O)[C@H]2[C@@H]1C(=O)N1CCN(c2ncccn2)CC1 2.03
O=C1OCC=C[C@H]2OC34C=CCN(Cc5ccccc5)C(=O)[C@H]3N(CCO)C(=O)[C@@H]4[C@@H]12 (stereo not given in full) -0.77
